In paper PMC7862700, “An all-to-all approach to the identification of sequence-specific readers for epigenetic DNA modifications on cytosine”:

What was measured:
Test in all cases: DAPPL (digital affinity profiling via proximity ligation, sequencing); 10 mM Tris-HCl pH 7.5, 50 mM NaCl, 1 mM DTT, 4% glycerol, room temperature, 30 min; GST-TFs on glutathione beads, 16-mer random dsDNA library, 0.1% formaldehyde crosslink after washing; high values mean tight binding
FEV = biological target: T1, FEV (Homo sapiens, UniProt Q99581 1-238); settings: protein: recombinant; tags: N-terminal GST; dsDNA, one strand shown
T1 sequence: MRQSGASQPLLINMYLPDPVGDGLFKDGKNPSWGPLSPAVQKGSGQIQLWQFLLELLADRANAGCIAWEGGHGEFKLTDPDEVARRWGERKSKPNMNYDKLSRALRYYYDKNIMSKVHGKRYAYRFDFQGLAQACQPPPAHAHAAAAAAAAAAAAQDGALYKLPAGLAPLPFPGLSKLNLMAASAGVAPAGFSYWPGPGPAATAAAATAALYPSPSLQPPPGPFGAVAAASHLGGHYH
Method in brief: (§1)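 Pools of DNA-barcoded human transcription factors, expressed in yeast as GST fusions on glutathione beads and combined with a tag-only sample, were incubated with 200 nmole of a 16-mer random double-stranded DNA library. Incubation took 30 min at room temperature in Tris/NaCl/DTT/glycerol buffer and was followed by washing, 0.1% formaldehyde crosslinking, proximity ligation (BsaI/T4 ligase, 1 h, 37 °C), PCR amplification and sequencing on an Illumina NextSeq500. Binding signal is the ratio of a hexamer's read frequency for a factor to its frequency for the tag-only sample.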

ETV5 = ETV5 (Homo sapiens, UniProt P41161 1-510); settings: protein: recombinant; tags: N-terminal GST; dsDNA, one strand shown
Method in brief: as §1

HSF1 = HSF1 (Homo sapiens, UniProt Q00613 1-529); settings: protein: recombinant; tags: N-terminal GST; chain copies: 3; dsDNA, one strand shown
Method in brief: as §1

SPIC = biological target: T2, SPIC (Homo sapiens, UniProt Q8N5J4 1-248); settings: protein: recombinant; tags: N-terminal GST; dsDNA, one strand shown
T2 sequence: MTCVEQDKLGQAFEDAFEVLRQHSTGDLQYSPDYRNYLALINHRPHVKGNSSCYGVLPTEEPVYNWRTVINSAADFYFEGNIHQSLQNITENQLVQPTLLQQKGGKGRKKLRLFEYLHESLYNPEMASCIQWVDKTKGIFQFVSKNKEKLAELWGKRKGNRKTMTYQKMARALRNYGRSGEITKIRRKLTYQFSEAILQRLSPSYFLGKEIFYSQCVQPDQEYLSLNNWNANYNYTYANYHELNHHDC
Method in brief: as §1

ELF4 = ELF4 (Homo sapiens, UniProt Q99607 1-663); settings: protein: recombinant; tags: N-terminal GST; dsDNA, one strand shown
Method in brief: as §1

ELK4 = biological target: T3, ELK4 (Homo sapiens, UniProt P28324-2 1-405); settings: protein: recombinant; tags: N-terminal GST; dsDNA, one strand shown
T3 sequence: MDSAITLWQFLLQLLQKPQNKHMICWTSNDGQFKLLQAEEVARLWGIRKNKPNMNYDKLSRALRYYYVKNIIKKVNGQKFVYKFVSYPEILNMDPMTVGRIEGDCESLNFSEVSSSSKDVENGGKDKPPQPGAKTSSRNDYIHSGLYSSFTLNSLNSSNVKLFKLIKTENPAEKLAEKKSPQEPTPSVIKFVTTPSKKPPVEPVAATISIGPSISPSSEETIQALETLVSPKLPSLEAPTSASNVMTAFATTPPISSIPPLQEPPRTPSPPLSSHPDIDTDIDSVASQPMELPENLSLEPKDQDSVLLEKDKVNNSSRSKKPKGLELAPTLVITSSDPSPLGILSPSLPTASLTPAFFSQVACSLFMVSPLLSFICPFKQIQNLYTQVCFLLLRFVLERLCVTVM
Method in brief: as §1

ETV2 = biological target: T4, ETV2 (Homo sapiens, UniProt O00321 1-342); settings: protein: recombinant; tags: N-terminal GST; dsDNA, one strand shown
T4 sequence: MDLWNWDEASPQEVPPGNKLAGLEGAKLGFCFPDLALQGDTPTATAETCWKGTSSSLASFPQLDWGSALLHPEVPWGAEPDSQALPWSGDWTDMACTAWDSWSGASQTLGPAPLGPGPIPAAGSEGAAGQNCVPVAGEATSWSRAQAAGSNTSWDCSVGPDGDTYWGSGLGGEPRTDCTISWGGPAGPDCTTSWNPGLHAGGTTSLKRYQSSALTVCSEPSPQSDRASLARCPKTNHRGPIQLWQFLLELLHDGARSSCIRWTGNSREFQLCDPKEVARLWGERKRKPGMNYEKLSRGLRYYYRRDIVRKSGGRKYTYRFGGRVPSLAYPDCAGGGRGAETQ
Method in brief: as §1

ELF3 = biological target: T5, ELF3 (Homo sapiens, UniProt P78545 1-371); settings: protein: recombinant; tags: N-terminal GST; dsDNA, one strand shown
T5 sequence: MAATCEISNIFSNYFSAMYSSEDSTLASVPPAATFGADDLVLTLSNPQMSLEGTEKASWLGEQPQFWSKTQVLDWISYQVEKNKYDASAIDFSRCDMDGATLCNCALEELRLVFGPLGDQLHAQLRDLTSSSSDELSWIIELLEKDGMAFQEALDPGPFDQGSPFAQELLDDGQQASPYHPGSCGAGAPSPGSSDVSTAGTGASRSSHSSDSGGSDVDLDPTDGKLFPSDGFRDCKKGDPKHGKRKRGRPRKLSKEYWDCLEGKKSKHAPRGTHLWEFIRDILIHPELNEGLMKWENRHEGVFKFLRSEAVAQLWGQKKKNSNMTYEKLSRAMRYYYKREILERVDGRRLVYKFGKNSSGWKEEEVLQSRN
Method in brief: as §1

CRX = CRX (Homo sapiens, UniProt O43186 1-299); settings: protein: recombinant; tags: N-terminal GST; dsDNA, one strand shown
Method in brief: as §1

ETV1 = ETV1 (Homo sapiens, UniProt P50549 1-477); settings: protein: recombinant; tags: N-terminal GST; dsDNA, one strand shown
Method in brief: as §1

Sequence of CRX (O43186 whole entry): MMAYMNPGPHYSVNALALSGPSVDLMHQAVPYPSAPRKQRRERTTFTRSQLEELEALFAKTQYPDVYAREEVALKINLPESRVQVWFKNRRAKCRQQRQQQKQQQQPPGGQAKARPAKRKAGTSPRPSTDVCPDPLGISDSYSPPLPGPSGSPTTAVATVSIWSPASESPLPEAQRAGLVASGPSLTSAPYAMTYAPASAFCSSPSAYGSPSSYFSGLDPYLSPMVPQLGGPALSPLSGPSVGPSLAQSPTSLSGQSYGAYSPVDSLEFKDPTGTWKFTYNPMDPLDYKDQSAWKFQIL
Sequence of ETV5 (P41161 whole entry): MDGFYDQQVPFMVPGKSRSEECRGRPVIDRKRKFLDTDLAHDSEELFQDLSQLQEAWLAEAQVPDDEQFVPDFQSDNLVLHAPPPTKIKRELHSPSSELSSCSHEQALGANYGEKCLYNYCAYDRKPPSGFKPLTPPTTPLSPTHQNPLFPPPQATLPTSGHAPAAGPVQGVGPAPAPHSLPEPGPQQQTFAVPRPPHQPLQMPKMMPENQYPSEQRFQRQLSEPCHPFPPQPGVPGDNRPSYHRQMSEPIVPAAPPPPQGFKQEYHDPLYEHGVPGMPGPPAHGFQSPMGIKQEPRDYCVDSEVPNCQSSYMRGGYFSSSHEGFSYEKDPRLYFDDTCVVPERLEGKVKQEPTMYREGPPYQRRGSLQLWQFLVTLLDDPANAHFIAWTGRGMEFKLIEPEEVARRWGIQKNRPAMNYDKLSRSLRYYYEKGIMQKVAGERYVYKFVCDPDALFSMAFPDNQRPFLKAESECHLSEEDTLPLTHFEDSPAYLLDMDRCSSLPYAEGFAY
Sequence of ETV1 (P50549 whole entry): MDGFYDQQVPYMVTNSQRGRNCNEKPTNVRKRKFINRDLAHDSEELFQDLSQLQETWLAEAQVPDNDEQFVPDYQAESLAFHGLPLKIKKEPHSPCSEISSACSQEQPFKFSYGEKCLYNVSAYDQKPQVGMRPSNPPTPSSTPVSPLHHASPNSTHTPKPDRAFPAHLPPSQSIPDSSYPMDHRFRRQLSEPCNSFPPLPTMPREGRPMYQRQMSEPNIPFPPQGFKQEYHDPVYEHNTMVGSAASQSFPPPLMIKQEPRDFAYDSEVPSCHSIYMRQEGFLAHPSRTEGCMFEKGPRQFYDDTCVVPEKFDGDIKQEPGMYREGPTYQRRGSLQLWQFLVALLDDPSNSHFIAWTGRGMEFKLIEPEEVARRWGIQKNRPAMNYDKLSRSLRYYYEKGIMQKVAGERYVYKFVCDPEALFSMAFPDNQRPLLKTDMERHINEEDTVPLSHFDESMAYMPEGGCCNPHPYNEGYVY
Sequence of ELF4 (Q99607 whole entry): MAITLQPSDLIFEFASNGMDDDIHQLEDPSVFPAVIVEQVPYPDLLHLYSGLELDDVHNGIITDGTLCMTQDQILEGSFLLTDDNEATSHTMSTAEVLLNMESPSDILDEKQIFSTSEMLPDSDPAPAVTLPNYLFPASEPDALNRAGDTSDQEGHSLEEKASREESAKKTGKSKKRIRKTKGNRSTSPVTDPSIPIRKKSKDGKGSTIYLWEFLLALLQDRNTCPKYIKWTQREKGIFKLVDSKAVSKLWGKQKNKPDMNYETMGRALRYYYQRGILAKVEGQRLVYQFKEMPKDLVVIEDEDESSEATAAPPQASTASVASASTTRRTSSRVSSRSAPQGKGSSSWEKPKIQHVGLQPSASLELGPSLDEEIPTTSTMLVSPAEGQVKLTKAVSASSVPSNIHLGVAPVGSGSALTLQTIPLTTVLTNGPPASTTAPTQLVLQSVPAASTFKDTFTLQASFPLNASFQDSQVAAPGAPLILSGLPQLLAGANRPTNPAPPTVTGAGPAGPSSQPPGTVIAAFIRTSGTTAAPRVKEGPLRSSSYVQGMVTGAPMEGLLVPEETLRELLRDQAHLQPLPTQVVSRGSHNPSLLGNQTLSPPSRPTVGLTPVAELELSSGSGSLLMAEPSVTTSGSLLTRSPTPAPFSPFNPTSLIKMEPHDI
Sequence of HSF1 (Q00613 whole entry): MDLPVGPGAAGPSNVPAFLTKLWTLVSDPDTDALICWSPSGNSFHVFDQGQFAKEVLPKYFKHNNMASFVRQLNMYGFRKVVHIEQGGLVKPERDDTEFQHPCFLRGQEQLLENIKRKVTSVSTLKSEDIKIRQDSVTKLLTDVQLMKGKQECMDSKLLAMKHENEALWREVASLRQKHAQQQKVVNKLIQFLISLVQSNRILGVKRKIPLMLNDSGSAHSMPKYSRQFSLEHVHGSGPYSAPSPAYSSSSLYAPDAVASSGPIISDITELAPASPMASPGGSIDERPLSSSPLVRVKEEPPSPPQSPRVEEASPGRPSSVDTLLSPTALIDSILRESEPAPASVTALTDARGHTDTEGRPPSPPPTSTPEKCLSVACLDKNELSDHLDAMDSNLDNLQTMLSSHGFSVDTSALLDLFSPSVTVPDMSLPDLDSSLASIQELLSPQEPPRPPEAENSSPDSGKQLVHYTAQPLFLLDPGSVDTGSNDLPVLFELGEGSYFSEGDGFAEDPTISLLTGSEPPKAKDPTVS

For GTTGCT, the binding signal (FEV) was 1.18 fold enrichment (6-mer frequency, TF over GST control), the binding signal (ETV5) was 1.28 fold enrichment (6-mer frequency, TF over GST control) and the binding signal (HSF1) was 1.09 fold enrichment (6-mer frequency, TF over GST control). The binding signal (SPIC) was 1.28 fold enrichment (6-mer frequency, TF over GST control), the binding signal (ELF4) was 1.27 fold enrichment (6-mer frequency, TF over GST control) and the binding signal (ELK4) was 1.33 fold enrichment (6-mer frequency, TF over GST control). The binding signal (ETV2) was 1.26 fold enrichment (6-mer frequency, TF over GST control), the binding signal (ELF3) was 1.16 fold enrichment (6-mer frequency, TF over GST control) and the binding signal (CRX) was 1.06 fold enrichment (6-mer frequency, TF over GST control). For the same sequence, the binding signal (ETV1) was 1.38 fold enrichment (6-mer frequency, TF over GST control).
